Results: PubChem BioAssay (Tox21)
Several values for one entry are separate records, joined by “and”; a condition that tells them apart may be missing. Equal entries are not always repeated. Inconclusive results are not listed. Where a structure was tested more than once in an assay, its records may differ in their call. Activity calls are given as the source filed them. Unless noted, the call rests on the fitted dose curve; in most records, active means well fitted curve in the direction sought with a large enough effect in the repeat runs; inconclusive means weak or mixed curves; inactive means no such curve, though single readings can be large; an effect the other way counts as inactive or inconclusive.

Tests used:
[1] = qHTS assay for small molecule disruptors of the mitochondrial membrane potential (AID 720635); further: potency means the concentration at half of the fitted maximal effect
How it was run: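 HepG2 cells exposed to compound 1 hr at 37C, then Mito-MPS dye 30 min. Ratio read of aggregate (540/590 nm) versus monomer (490/535 nm) fluorescence.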

[2] = qHTS assay to test for compound auto fluorescence at 535 nm (green) in HepG2 cells (AID 720675)
[3] = qHTS assay to test for compound auto fluorescence at 535 nm (green) in HEK293 cells (AID 720680)
[4] = qHTS assay to test for compound auto fluorescence at 590 nm (red) in HEK293 cell free culture (AID 720683)
How it was run: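 Cell-free wells of DMEM with 10% FBS received compound, and intrinsic fluorescence was read at excitation/emission 540/590 nm. Values expressed as equivalence to Rose Bengal sodium.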

[5] = qHTS assay to test for compound auto fluorescence at 535 nm (green) in HepG2 cell free culture (AID 720686)
[6] = qHTS assay to test for compound auto fluorescence at 460 nm (blue) in HepG2 cells (AID 720687)
How it was run: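 HepG2 cells in MEM with 10% FBS, attached overnight at 37 C, were exposed to compound or DMSO for 1 hr at 37 C, 5% CO2. Blue fluorescence was read at 405/460 nm, with triamterene as reference fluorophore.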

[7] = target: Glucocorticoid receptor (Homo sapiens) (UniProt P04150); test: qHTS assay to identify small molecule agonists of the glucocorticoid receptor (GR) signaling pathway (AID 720691; active means well fitted activation curve with a large enough effect in the signal ratio in the repeat runs, not every such curve was filed as active; the % refers to the signal ratio)
How it was run: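 GR-bla HeLa cells (beta-lactamase reporter under glucocorticoid response element) were plated 4 h at 37 C/5% CO2, given compounds in DMSO, and incubated 18 h at 37 C. LiveBLAzer B/G FRET substrate was added for 2 h at room temperature, then fluorescence intensity read.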

[8] = qHTS assay for identifying genotoxic compounds that show differential cytotoxicity against isogenic chicken DT40 cell lines with known DNA damage response pathways - wild type cell line (AID 743012); further: nearly all actives have a fitted effect of over 60% in size; further: potency means the concentration at half of the fitted maximal effect
How it was run: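 Parental DNA repair-proficient DT40 cells, 300 per well, were pre-incubated ~0.5 h at 37 C/5% CO2, pin-dosed with compounds in DMSO, then incubated 40 h. Viability was read as CellTiter-Glo luminescence after 30 min at room temperature.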

[9] = qHTS assay for identifying genotoxic compounds that show differential cytotoxicity against isogenic chicken DT40 cell lines with known DNA damage response pathways - Rad54/Ku70 mutant cell line (AID 743015); further: nearly all actives have a fitted effect of over 60% in size; further: potency means the concentration at half of the fitted maximal effect
[10] = qHTS assay to identify small molecule antagonists of the androgen receptor (AR) signaling pathway - cell viability counter screen (AID 743033; further: nearly all actives have a fitted effect of over 45% in size)
[11] = qHTS assay to identify small molecule antagonists of the thyroid receptor (TR) signaling pathway - cell viability counter screen (AID 743064); further: nearly all actives have a fitted effect of over 50% in size; further: potency means the concentration at half of the fitted maximal effect
How it was run: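 GH3.TRE-Luc rat pituitary cells dosed after 4 hr plating, co-stimulated with T3 at 1 nM final, incubated 23.5 h at 37 C. Viability measured in the same wells by CellTiter-Fluor fluorescence after 30 min further at 37 C.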

[12] = qHTS assay to identify small molecule antagonists of the thyroid receptor (TR) signaling pathway (AID 743065); further: series mostly up to about 70 µM; nearly all actives have a fitted effect of over 55% in size
How it was run: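 GH3.TRE-Luc rat pituitary cells (two TREs driving luciferase) were dosed with compound, then stimulated with 1 nM T3 (final) for 23.5 h at 37 C. ONE-Glo luminescence was the read-out, with CellTiter-Fluor fluorescence as the cytotoxicity counter-screen.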

[13] = target: Estrogen receptor (Homo sapiens) (UniProt P03372); test: qHTS assay to identify small molecule agonists of the estrogen receptor alpha (ER-alpha) signaling pathway (AID 743075; calls by dose curve;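 further: HEK293 GripTite cells with ER-alpha and UAS-driven beta-lactamase reporter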)
[14] = target: Estrogen receptor (Homo sapiens) (UniProt P03372); test: qHTS assay to identify small molecule agonists of the estrogen receptor alpha (ER-alpha) signaling pathway using the BG1 cell line (AID 743079); further: nearly all actives have a fitted effect of over 20% in size
[15] = qHTS assay to identify small molecule antagonists of the estrogen receptor alpha (ER-alpha) signaling pathway using the BG1 cell line (AID 743080; calls by dose curve;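 further: BG1 cells stimulated with 17beta-estradiol alongside compound; nearly all actives have a fitted effect of over 25% in size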; further: potency means the concentration at half of the fitted maximal effect)
How it was run: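 Readout is ONE-Glo luminescence, taken 30 min at room temperature after reagent addition, preceded by a CellTiter-Fluor viability read; BG1-Luc-4E2 cells had received compound and 17beta-estradiol for 21.5 h at 37 C.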

[16] = target: Peroxisome proliferator-activated receptor gamma (Homo sapiens) (UniProt P37231); test: qHTS assay to identify small molecule agonists of the peroxisome proliferator-activated receptor gamma (PPARg) signaling pathway (AID 743094; active means well fitted activation curve with a large enough effect in the signal ratio in the repeat runs, not every such curve was filed as active; the % refers to the signal ratio)
How it was run: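 GeneBLAzer PPARg UAS-bla HEK293H cells carrying a stably integrated beta-lactamase reporter were pre-incubated 5 h at 37C, then exposed to compounds in DMSO for 17 h at 37C; LiveBLAzer B/G FRET substrate was added for 1 h at room temperature and fluorescence read.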

[17] = target: Nuclear receptor subfamily 1 group I member 2 (Homo sapiens) (UniProt O75469); test: Human pregnane X receptor (PXR) activation by small molecules, qHTS assay (AID 1346985); further: nearly all actives have a fitted effect of over 40% in size
How it was run: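 DPX-2 cells (HepG2 co-transfected with a PXR response element and a CYP3A4-promoter luciferase construct) were seeded at 2,000 per well, rested 5 hr at 37C, then exposed to DMSO-dissolved compounds for 24 hr. Activation was read as luciferase luminescence.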

[18] = qHTS assay to test for compound auto fluorescence at 590 nm (red) in HepG2 cell free culture (AID 720684)
How it was run: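 Compound was pinned into wells holding MEM with 10% FBS and no cells, and red fluorescence was read at Ex/Em 540/590 nm. Signal is expressed as auto fluorescence equivalency relative to Rose Bengal sodium.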

[19] = qHTS assay to test for compound auto fluorescence at 460 nm (blue) in HepG2 cell free culture (AID 720685)
How it was run: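 Compound (23 nL) or DMSO pinned into cell-free MEM with 10% FBS; blue fluorescence read at 405/460 nm excitation/emission, expressed as auto-fluorescence equivalency to triamterene.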

[20] = target: Aryl hydrocarbon receptor (Homo sapiens) (UniProt P35869); test: qHTS assay to identify small molecule that activate the aryl hydrocarbon receptor (AhR) signaling pathway (AID 743085); further: nearly all actives have a fitted effect of over 15% in size; further: potency means the concentration at half of the fitted maximal effect;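 on activation: HG2L7.5c1 human HepG2 liver cells with stably integrated DRE-driven firefly reporter; series mostly up to about 70 µM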
How it was run: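 HepG2 cells stably carrying a 20-DRE firefly luciferase reporter (HG2L7.5c1) treated with compound for 24 hr at 37C. Luciferase read by ONE-Glo luminescence, with CellTiter-Fluor viability read first.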

Measured: Potency

Chain of Glucocorticoid receptor (Homo sapiens) (P04150 whole entry, looked up): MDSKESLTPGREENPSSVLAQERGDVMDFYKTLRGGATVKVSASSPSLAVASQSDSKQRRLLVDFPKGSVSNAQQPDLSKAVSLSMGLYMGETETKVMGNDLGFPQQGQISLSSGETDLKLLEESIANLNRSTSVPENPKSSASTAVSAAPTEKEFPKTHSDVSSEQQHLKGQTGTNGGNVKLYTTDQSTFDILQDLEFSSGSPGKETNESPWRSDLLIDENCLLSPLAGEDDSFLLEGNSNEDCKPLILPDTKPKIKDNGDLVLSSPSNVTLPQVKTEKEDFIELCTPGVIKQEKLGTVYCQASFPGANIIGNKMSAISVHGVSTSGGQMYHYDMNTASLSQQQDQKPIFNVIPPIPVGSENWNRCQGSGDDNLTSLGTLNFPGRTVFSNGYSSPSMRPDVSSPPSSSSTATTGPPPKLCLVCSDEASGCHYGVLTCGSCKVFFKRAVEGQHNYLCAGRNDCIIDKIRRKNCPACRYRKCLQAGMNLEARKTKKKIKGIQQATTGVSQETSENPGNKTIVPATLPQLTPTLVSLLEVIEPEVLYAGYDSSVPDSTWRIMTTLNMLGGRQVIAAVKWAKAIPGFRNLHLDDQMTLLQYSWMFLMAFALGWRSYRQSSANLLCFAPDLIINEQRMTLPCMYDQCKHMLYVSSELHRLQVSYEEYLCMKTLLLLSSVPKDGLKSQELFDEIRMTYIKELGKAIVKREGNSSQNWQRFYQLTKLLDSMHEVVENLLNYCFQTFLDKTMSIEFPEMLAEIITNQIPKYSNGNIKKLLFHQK
Chain of Peroxisome proliferator-activated receptor gamma (Homo sapiens) (P37231 whole entry, looked up): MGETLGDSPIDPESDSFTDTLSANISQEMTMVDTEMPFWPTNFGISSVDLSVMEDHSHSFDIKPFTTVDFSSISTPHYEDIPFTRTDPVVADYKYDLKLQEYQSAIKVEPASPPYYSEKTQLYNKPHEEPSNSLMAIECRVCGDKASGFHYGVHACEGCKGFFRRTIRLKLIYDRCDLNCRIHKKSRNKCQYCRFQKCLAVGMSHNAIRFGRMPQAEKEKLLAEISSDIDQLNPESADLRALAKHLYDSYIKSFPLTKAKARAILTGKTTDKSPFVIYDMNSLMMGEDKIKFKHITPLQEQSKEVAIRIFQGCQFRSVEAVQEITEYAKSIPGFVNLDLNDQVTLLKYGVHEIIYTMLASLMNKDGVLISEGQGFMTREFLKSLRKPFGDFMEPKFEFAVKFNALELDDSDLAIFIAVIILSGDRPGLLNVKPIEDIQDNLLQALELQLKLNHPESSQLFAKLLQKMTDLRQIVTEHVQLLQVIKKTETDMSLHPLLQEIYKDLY
Chain of Aryl hydrocarbon receptor (Homo sapiens) (P35869 whole entry, looked up): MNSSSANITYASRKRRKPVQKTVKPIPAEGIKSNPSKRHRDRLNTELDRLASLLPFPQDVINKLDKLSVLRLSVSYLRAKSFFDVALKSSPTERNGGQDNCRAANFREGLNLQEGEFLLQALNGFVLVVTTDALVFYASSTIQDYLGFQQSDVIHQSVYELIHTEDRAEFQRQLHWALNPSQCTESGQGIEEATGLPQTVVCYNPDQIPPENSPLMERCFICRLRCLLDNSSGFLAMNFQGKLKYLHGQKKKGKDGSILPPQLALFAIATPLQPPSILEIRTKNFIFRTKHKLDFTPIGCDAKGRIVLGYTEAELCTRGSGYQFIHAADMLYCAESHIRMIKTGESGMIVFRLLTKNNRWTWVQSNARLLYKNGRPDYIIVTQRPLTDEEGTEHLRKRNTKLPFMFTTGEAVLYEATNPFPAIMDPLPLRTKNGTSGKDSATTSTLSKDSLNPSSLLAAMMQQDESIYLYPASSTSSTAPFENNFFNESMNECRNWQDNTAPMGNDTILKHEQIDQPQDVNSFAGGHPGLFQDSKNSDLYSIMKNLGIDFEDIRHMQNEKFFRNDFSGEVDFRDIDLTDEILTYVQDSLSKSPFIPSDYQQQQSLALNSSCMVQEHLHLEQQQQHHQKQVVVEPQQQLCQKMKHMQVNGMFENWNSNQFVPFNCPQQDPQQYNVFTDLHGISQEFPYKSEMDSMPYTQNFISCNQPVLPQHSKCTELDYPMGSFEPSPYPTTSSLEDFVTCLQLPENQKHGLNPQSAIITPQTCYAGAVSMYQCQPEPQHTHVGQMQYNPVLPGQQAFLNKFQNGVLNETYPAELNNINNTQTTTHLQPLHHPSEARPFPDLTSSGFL
Chain of Estrogen receptor (Homo sapiens) (P03372 whole entry, looked up): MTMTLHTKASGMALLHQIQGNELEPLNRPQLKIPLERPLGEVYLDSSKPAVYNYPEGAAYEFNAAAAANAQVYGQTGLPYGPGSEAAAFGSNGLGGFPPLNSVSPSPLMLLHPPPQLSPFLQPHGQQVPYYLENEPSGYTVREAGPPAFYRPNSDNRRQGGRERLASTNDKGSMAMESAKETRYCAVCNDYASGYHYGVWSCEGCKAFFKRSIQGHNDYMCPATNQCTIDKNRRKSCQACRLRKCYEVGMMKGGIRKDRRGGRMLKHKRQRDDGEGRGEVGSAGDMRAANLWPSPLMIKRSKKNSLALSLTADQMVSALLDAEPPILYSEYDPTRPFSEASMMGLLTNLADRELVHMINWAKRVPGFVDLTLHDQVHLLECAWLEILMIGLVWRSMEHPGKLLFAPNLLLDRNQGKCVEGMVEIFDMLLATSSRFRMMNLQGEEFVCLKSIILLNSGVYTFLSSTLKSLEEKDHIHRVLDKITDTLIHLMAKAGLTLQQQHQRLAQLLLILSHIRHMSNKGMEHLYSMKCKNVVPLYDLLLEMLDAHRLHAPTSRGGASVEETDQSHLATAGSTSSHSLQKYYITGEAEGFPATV

COC1=CC=C2[C@H]3Cc4ccc(OC)c5c4[C@@]2(CCN3C)[C@H]1O5
not listed: [18] | [19] | [20]
inactive: all other assays above

CN(C)CCCCCCN(C)C
not listed: [2] | [12] | [13] | [14] | [15] | [16] | [17]
inactive: all other assays above

Cc1ccccc1-n1c(CF)nc2ccc(N)cc2c1=O
active: [20] 29.8 µM
not listed: [4] | [7] | [8] | [9] | [13] | [14] | [15]
inactive: all other assays above

Oc1c(Cl)cc(Cl)cc1Cl
inactive: [2] | [3] | [4] | [18] | [19] | [6] | [12]
active: [1] 17 µM and 48.6 µM

CCNCC(O)c1cccc(O)c1 (configuration not stated)
not listed: [2] | [3] | [8]
inactive: all other assays above

COC(COC(N)=O)C1=C(N2CC2)C(=O)C(C)=C(N2CC2)C1=O (configuration not stated)
active: [9] 0.0047 µM | [11] 0.841 µM | [15] 0.531 µM | [20] 29.8 µM
not listed: [4] | [8] | [10] | [12] | [14] | [16]
inactive: all other assays above

CCC1(c2cnc[nH]2)Cc2ccccc2C1
active: [8] 21.1 µM and 26.6 µM | [9] 26.6 µM | [20] 23.7 µM and 8.41 µM
inactive: [2] | [4] | [5] | [6] | [10] | [13] | [14] | [15] | [16]

CCC1(C)CC(=O)NC(=O)C1
not listed: [10] | [15] | [18]
inactive: all other assays above

CCC1(CC)C(=O)NC(=O)N(C)C1=O
not listed: [5] | [6] | [12]
inactive: all other assays above

c1ccccc1
not listed: [1] | [17] | [19] | [20]
inactive: all other assays above

Cc1ccc([N+](=O)[O-])c(C)c1
inactive: [20]

CNC(=O)OCC[N+](C)(C)C
not listed: [3] | [10] | [16]
inactive: all other assays above

NCC(O)c1cccc(O)c1 (configuration not stated)
not listed: [12] | [16] | [20]
inactive: all other assays above

CC(=O)Oc1ccc2c3c1O[C@H]1[C@@H](OC(C)=O)C=C[C@H]4[C@@H](C2)N(C)CC[C@@]341
inactive and 68.3 µM (active): [8]
not listed: [3] | [12]
inactive: all other assays above

O=C1CN(O)C(c2ccccc2)=c2cc(Cl)ccc2=N1
not listed: [4] | [6] | [13] | [14] | [15] | [20]
inactive: all other assays above

c1cc2c(c(NC3=NCCN3)c1)CCCC2
inactive: [1] | [2] | [3] | [4] | [18] | [19] | [5] | [6] | [7] | [10] | [17]

CCOc1ccc2c3c1O[C@H]1[C@@H](O)C=C[C@H]4[C@@H](C2)N(C)CC[C@@]341
not listed: [8] | [11] | [12] | [16] | [20]
inactive: all other assays above
